The text below walks through data of PubChem BioAssay (NCI).

Experiment [1] is described as follows: NCI Yeast Anticancer Drug Screen. Data for the rad50 strain (AID 155).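 Further: 0% = growth of vehicle-only cultures of the same strain.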 The note with it: S. cerevisiae rad50 strain growth inhibition; at 50.0 µM; active compounds read high. The essentials:
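Genetically altered yeast (DNA repair pathway); compound treatment; growth inhibition vs vehicle ctrl.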

Experiment [2] in a line: NCI Yeast Anticancer Drug Screen. Data for the mec2-1 strain (AID 157). The conditions noted are these: S. cerevisiae mec2-1 strain, at 50.0 µM, active compounds read high. The essentials:
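mec2-1 yeast strain, carrying an alteration in DNA damage repair or cell cycle control, was exposed to compounds; growth inhibition was measured relative to vehicle-treated controls.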

A short description of experiment [3]: NCI Yeast Anticancer Drug Screen. Data for the sgs1 mgt1 strain (AID 161).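 Further: 0% = growth of cultures given vehicle only.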 The note with it: S. cerevisiae sgs1 mgt1 strain, at 50.0 µM, active compounds read high. An outline of the steps: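 Compounds are added to genetically altered yeast, and growth is compared with cultures given vehicle alone to give percent inhibition.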
Experiment [4] can be described thus: NCI Yeast Anticancer Drug Screen. Data for the cln2 rad14 strain (AID 165).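 Further: 0% = growth equal to vehicle treated cultures.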 The note with it: S. cerevisiae cln2 rad14 strain, at 50.0 µM, active compounds read high. An outline of the steps:
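Yeast carrying cln2 and rad14 alterations (cell cycle control and DNA damage repair) were exposed to compounds. Growth inhibition was measured against vehicle-treated controls.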

A short description of experiment [5]: NCI Yeast Anticancer Drug Screen. Data for the bub3 strain (AID 167). The conditions noted are these: S. cerevisiae bub3 mutant strain, at 50.0 µM, active compounds read high. An outline of the steps: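 Yeast carrying a defined mutation is treated with each compound, and growth is compared with that of vehicle-exposed cells to give inhibition.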
Experiment [6] can be described thus: NCI Yeast Anticancer Drug Screen. Data for the mlh1 rad18 strain (AID 175). The note with it: S. cerevisiae mlh1 rad18 strain growth inhibition; at 50.0 µM; active compounds read high. The essentials: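 Growth inhibition of the yeast strain was measured after compound exposure and expressed relative to vehicle-treated controls. The strain carries defined defects in DNA damage repair.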

The panel holds about 79,000 compounds, 15% with a hit somewhere; the sample as a whole holds those more often. Unmarked numbers belong to inactive results. Active and inactive are the calls of the source. No stated cut-off is given here; in the data, active means growth inhibition above about 70%; inactive means the rest.

Take `ClC1=C(Cl)C2(Cl)C3C(CC4C3C3(Cl)C(Cl)=C(Cl)C4(Cl)C3(Cl)Cl)C1(Cl)C2(Cl)Cl` (stereo unspecified): the growth inhibition in experiment [1] was -7.65%; in experiment [2], -7.4%; in experiment [3] it was -2.75%; in experiment [4], -32.1%; in experiment [5], 0.15%; in experiment [6], -9.9%.
For `C=CCC(=O)OCc1cc2c(cc1Br)OCO2`, the growth inhibition in experiment [1] is -26.8%; in experiment [2], -17.2%; in experiment [3] it was -8.35%; in experiment [4], -10.6%; in experiment [5] it was 54.5%; in experiment [6], 5.85%.
Take `O=C(CCCC(=O)Nc1cccc([N+](=O)[O-])c1)CC(=O)c1ccc([N+](=O)[O-])cc1`: the growth inhibition was -2.7% in experiment [1]; -1.25% in experiment [2]; -8.2% in experiment [3]; -4.15% in experiment [4]; -14.6% in experiment [5]; 8% in experiment [6].
Consider `Nc1nc(-c2ccccc2)nc2[nH]ncc12`, for which the growth inhibition in experiment [1] was -5.45%; in experiment [2], -3.5%; in experiment [3] it was -11.2%; in experiment [4], -10.2%; in experiment [5], 1.6%; in experiment [6] it was 5.75%.
As to `Clc1ccc(N=C(Oc2ccc(Cl)cc2)c2ccccc2)cc1`, the growth inhibition in experiment [1] was 4.95%; in experiment [2] it was 7.35%; in experiment [3], -4.85%; in experiment [4], -12.4%; in experiment [5], 0.25%; in experiment [6], 3.6%.
Take `O=S(=O)(Nc1ccn(-c2ccccc2)n1)c1ccc(NCc2c3ccccc3nc3cc(Cl)ccc23)cc1`: the growth inhibition in experiment [1] is 17.1%; in experiment [2], 21.2%; in experiment [3], 15.8%; in experiment [4] it was -24.2%; in experiment [5] it was -13.6%; in experiment [6], 23.6%.
For the molecule `Cc1ccc(CCOS(=O)(=O)c2ccc(C)cc2)cc1`, the growth inhibition in experiment [1] is 13.5%; in experiment [2], -26.5%; in experiment [3], -1.3%; in experiment [4], 10.2%; in experiment [5] it was 28%; in experiment [6], 10.7%.
With `Cc1cc(C)c(NC(=O)Nc2cccc(F)c2)c(C)c1`, the growth inhibition in experiment [1] is 20.8%; in experiment [2], 11%; in experiment [3], 13.2%; in experiment [4], 19.2%; in experiment [5] it was 23.4%; in experiment [6], 13.3%.
As to `S=c1nc(-c2cccnc2)[nH][nH]1`, the growth inhibition was 1.6% in experiment [1]; 0.5% in experiment [2]; 0.7% in experiment [3]; 0.8% in experiment [4]; 1.55% in experiment [5]; 3.85% in experiment [6].
`CCC1(CC)C(=O)N(C(=O)c2ccc(C)cc2)N(C(=O)c2ccc(C)cc2)C1=O`: the growth inhibition in experiment [1] is 3.65%; in experiment [2], -6.1%; in experiment [3] it was 14.6%; in experiment [4] it was 18.1%; in experiment [5], 2.8%; in experiment [6] it was -17.3%.
In the case of `COC(=O)c1nc(N)nc(C(=O)OC)c1C(=O)c1cccc([N+](=O)[O-])c1`, the growth inhibition is -11.1% in experiment [1]; -19.4% in experiment [2]; -33.2% in experiment [3]; 30.6% in experiment [4]; -21.7% in experiment [5]; -16.8% in experiment [6].
Regarding `C[N+]1(C)CCC(c2ccccc2)(c2ccccc2)C(O)C1` (stereo unspecified), the growth inhibition in experiment [1] is -8.85%; in experiment [2], 40.7%; in experiment [3] it was 0%; in experiment [4], -0.2%; in experiment [5], -8.5%; in experiment [6], 1.5%.
With `COc1ccc(C2C(C)C(=O)C(C)C(c3ccc(OC)cc3)N2N=O)cc1` (stereo unspecified), the growth inhibition was 3.15% in experiment [1]; 6.4% in experiment [2]; 15.6% in experiment [3]; -1.2% in experiment [4]; 26.6% in experiment [5]; 32.8% in experiment [6].
Regarding `C=C(C)C(=O)OCCCCC`, the growth inhibition in experiment [1] was 8.7%; in experiment [2], 5.15%; in experiment [3], 4.45%; in experiment [4], 6.65%; in experiment [5] it was -3.55%; in experiment [6], 2.95%.
As for `Nc1nc[n+](Cc2ccccc2)c2ncn(Cc3ccccc3)c12`, the growth inhibition in experiment [1] is -5.6%; in experiment [2], -23.6%; in experiment [3], -11.2%; in experiment [4] it was -9.25%; in experiment [5], -14.7%; in experiment [6] it was 3.5%.
As to `O=c1sccc2ccccc12`, the growth inhibition in experiment [1] was 28.1%; in experiment [2], 25.4%; in experiment [3] it was 2.5%; in experiment [4], 9.4%; in experiment [5], 10.3%; in experiment [6], 1.35%.
For the molecule `O=C1c2ccccc2C(=O)N1CCNc1ccccc1[N+](=O)[O-]`, the growth inhibition was -9.25% in experiment [1]; -12.2% in experiment [2]; 7% in experiment [3]; -22.9% in experiment [4]; 6.5% in experiment [5]; -19.2% in experiment [6].
As for `Clc1ccccc1C(Cl)c1ccccc1` (stereo unspecified), the growth inhibition in experiment [1] is 3.3%; in experiment [2] it was -14.2%; in experiment [3], -5.95%; in experiment [4], -21.6%; in experiment [5] it was -10.7%; in experiment [6] it was -6.25%.
Regarding `CN1CCC(O)(C(C)(C)C)CC1`, the growth inhibition in experiment [1] was -5.05%; in experiment [2] it was -5.15%; in experiment [3], 3.65%; in experiment [4] it was 10.9%; in experiment [5] it was -3.7%; in experiment [6] it was -68.9%.
`COc1ccc(COC(=O)Oc2ccc(Cl)cc2)cc1OC`: the growth inhibition in experiment [1] was 93.8% (active); in experiment [2] it was 63.3%; in experiment [3], 50.7%; in experiment [4], 79.8% (active); in experiment [5] it was 90.5% (active); in experiment [6] it was 94.8% (active).
With `O=C(NCCN1CCOCC1)c1ccc(C(=O)NCCN2CCOCC2)cc1`, the growth inhibition in experiment [1] was 35%; in experiment [2], 22.9%; in experiment [3], 32.6%; in experiment [4], 17.5%; in experiment [5], 1.6%; in experiment [6], 33.9%.
